Results from the supplement of paper PMC6555819.

Columns and labels:
Assay in all cases: PBM binding z-score (relative to random genomic background probes); higher = stronger binding; sequences stand for … in GC…GCGATTGACAGCGTAGAATGAAGG
[1] = system: RARb homodimer (NR concentration 270 nM)
How it was run: (§1)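 On custom Agilent 4×180K arrays, double-stranded probes with 34-nt variable regions carried direct-repeat seeds, single-nucleotide variants, half-site ablations or random human genomic background. Ligand-free nuclear receptor dimers were applied for 1 h, and binding was read with antibodies against each partner (one per run). Binding z-scores come from regression-normalized fluorescence, with the random background probes as reference.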

[2] = system: RARg:RXRa (NR concentration 270 nM, RXRa partner concentration 90 nM)
How it was run: as §1

[3] = system: RARg homodimer (NR concentration 270 nM)
How it was run: as §1

[4] = system: RXRa DBDmut IVT, anti-RXR (DBD mutation: RXRa K156A/R161A, NR concentration 90 nM)
How it was run: as §1

[5] = system: RXRa homodimer (NR concentration 180 nM)
How it was run: as §1

[6] = system: THRa:RXRa (NR concentration 90 nM, RXRa partner concentration 90 nM)
How it was run: as §1

[7] = system: THRa homodimer (NR concentration 90 nM)
How it was run: as §1

[8] = system: VDR homodimer (NR concentration 270 nM)
How it was run: as §1

[9] = system: VDR:RXRa (NR concentration 270 nM, RXRa partner concentration 90 nM)
How it was run: as §1

| Sequence | PBM binding z-score [1] | PBM binding z-score [2] | PBM binding z-score [3] | PBM binding z-score [4] | PBM binding z-score [5] | PBM binding z-score [6] | PBM binding z-score [7] | PBM binding z-score [8] | PBM binding z-score [9] |
| --- | --- | --- | --- | --- | --- | --- | --- | --- | --- |
| CCTACTGAGCCATCAGGTCATTGATATCAACGTT | 2.7 | 1.5 | 1.69 | 1.17 | 1.42 | 3.37 | 3.52 | 2.2 | – |
| CGTCAAAGTTCAACTTAGGTAACGTAAAGCACGC | 4.13 | 6.16 | 6.72 | 4.76 | 5.38 | 5.19 | 0.769 | 4.21 | – |
| CAAACTAGGTCAAGTGGTCAAAGTCCGCTTCCCG | 4.26 | 4.95 | 5.48 | 1.85 | 3.76 | 3.16 | 1.43 | 1.08 | – |
| ATCGAAAGGACGTGAGGTGAGTATACAGAAAGGC | 0.895 | 0.703 | 1.12 | -0.854 | 0.282 | 1.89 | 0.987 | 0.126 | – |
| CAAACTAGGTCAAAGTCAAAGTCGGTTTGTGCCA | 3.06 | 3.87 | 4.41 | 2.32 | 3.11 | 2.81 | 0.817 | 1.05 | – |
| CAAACTAGGTCAACAGGTCAAAGTCCGCTTCCCG | 4.94 | 6.85 | 6.36 | 2.45 | 5.98 | 3.78 | 1.9 | 2.78 | – |
| CGTCAAAGTTCAATTAAGGTAACGTAAAGCACGC | 3.89 | 5.26 | 5.98 | 4.4 | 3.67 | – | 2.51 | 3.71 | 3.98 |
